BoNT F protease = BoNT F light chain protease inhibition; Multiplex microsphere protease cleavage assay, flow cytometry; inhibition, % at 10 µM; actives 0.22% (n = 360,000); AID 588497; in the data active means inhibition above about 35%, passing the limit was not always enough; inconclusive means no clear call, values can overlap the other calls; further: plate controls were buffer without enzyme for full effect and enzyme alone for no effect
Anthrax LF prot = anthrax lethal factor protease inhibition. inhibition, % at 10 µM. P15917. actives 0.12% (n = 360,000). multiplex microsphere protease cleavage assay, LF. AID 588501; further: plate controls were buffer without enzyme for full effect and enzyme alone for no effect
BoNT-A LC inh2 = blocks Botulinum neurotoxin A light chain protease. actives 0.17% (n = 360,000). inhibition, % at 10 µM. multiplex microsphere protease substrate cleavage, flow cytometry; further: plate controls were buffer without enzyme for full effect and enzyme alone for no effect
Bead autofluor = compound fluorescence in toxin protease inhibitor counterscreen; compound autofluorescence counterscreen, microsphere flow cytometry; hits give high values; fluorescence intensity (concentration not given with the values); actives 3.1% (n = 360,000); in the data active means fluorescence intensity above about 16000; inconclusive means no clear call, values can overlap the other calls
PriA SSB inh = inhibitors of Klebsiella pneumoniae PriA binding to SSB C-terminal tail; AlphaScreen SSBct-PriA binding, biotinylated peptide; inhibition, % at 33 µM; actives 0.6% (n = 430,000); AID 1272365; in the data active means inhibition mostly above about 37%, no sharp cut-off; inactive means mostly below about 20%;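 further: plate controls were negative control peptide for no effect and reference peptide for full effect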
Starred values were filed as active, the others as inactive; ? = inconclusive; . = not tested or not shown. Hits are enriched below; roughly 3.1% of the tested compounds scored in any of these assays. Unless noted, no stated cut-off is given here; in the data, active means inhibition above about 30%; inconclusive means no clear call, values can overlap the other calls; inactive means below that.

SMILES	BoNT F protease	Anthrax LF prot	BoNT-A LC inh2	Bead autofluor	PriA SSB inh
O=C(CN1C(=O)c2ccccc2C1=O)NCc1ccncc1	9.8	-13.4	6.8	20208*	3.2
O=C(CC(c1ccco1)S(=O)(=O)c1ccccc1)c1ccc(F)cc1 (configuration not stated)	3.6	-3.8	2.7	22035*	9.8
COc1ccc(CC(=O)NC(C)c2nnc(SCCOc3ccc(OC)cc3)n2C)cc1 (configuration not stated)	1.5	4.0	0.2	16217*	-16.2
O=C(NN=Cc1c(O)n(Cc2ccco2)c(=O)[nH]c1=O)c1ccccc1O	.	.	.	.	1.0
Cc1noc(C)c1S(=O)(=O)N1CCC(c2nn(C)c(=O)n2-c2ccccc2)CC1	.	.	.	.	-18.0
COc1ccc(-c2csc(N(Cc3ccccc3)C(=O)COc3ccc(Cl)cc3)n2)cc1	-5.0	-3.8	-1.2	10521	-17.2
O=C(NCC1CCCO1)c1cccc(Br)c1 (configuration not stated)	-1.6	1.6	?	16290*	-4.4
O=C(NCc1cccc(C(F)(F)F)c1)c1ccc(-n2cccn2)nc1	.	.	.	.	-16.0
O=C(C=CNc1ccc([N+](=O)[O-])cc1Br)c1cccc2ccccc12	.	.	.	.	4.3
CC1CCN(C(=O)c2ccc(NS(C)(=O)=O)cc2)CC1	0.5	0.8	?	19949*	4.2
C/C(=N\O)c1ccc2c3ccccc3n(C)c2c1	-8.4	-4.1	?	21762*	.
CCOC(=O)C1CCCN(c2c(NCCCN(CC)c3ccccc3)c(=O)c2=O)C1 (configuration not stated)	-6.2	1.6	-0.5	24139*	7.2
CCn1c(O)c(/C=N/N=C2CCCC2)c2ccc(C3=NNC(=O)CC3)cc21	-6.7	-4.1	-4.4	23877*	.
COc1cn(CC(=O)NCc2ccc(F)cc2)c(CN2CCCCCC2)cc1=O	.	.	.	.	-15.0
CSC(N)=NN=Cc1c(O)ccc2ccccc12	.	.	.	.	-16.3
CCCCC(=O)NC(c1ccc([N+](=O)[O-])cc1)c1c(O)ccc2ccccc12 (configuration not stated)	-7.2	-9.3	-0.7	7077	6.1
Cc1ccccc1Cn1ccc(NC(=O)c2nn(C)cc2[N+](=O)[O-])n1	-10.7	-1.3	-0.9	2055	-11.0
CC1(C)C2CCC1(CS(=O)(=O)NCC(O)c1ccc(C(F)(F)F)cc1)C(=O)C2 (configuration not stated)	.	.	.	.	-1.0
CCN(CC)C(=O)C1CCCN(Cc2ccc(OC)c(C)c2C)C1 (configuration not stated)	1.9	-1.0	?	21287*	-19.8
O=C(COc1ccccc1)n1nc(-c2ccc(Cl)cc2)nc1NCc1ccco1	-2.9	-13.5	0.1	21640*	-17.3
O=c1c2ccccc2sn1-c1cccc(Cl)c1	1.4	-1.0	2.7	3643	.
Cc1ccccc1Oc1ccc(S(=O)(=O)N[C@H]2CCN(c3nccs3)C2)cc1	.	.	.	.	16.0
O=C(Nc1ccc2c(c1)OCCO2)c1ccc(Br)c(S(=O)(=O)N2CCOCC2)c1	-6.5	-5.9	0.0	2496	3.6
O=C(N/N=C\c1ccncc1)c1ccccc1O	-7.3	-3.6	0.0	1911	.
COc1ccccc1OCC(=O)N1CC[C@H](Oc2cccnn2)C1	.	.	.	.	-14.0
SMILES	BoNT F protease	Anthrax LF prot	BoNT-A LC inh2	Bead autofluor	PriA SSB inh
O=C1c2ccccc2C(=O)N1CCCCN(C(=O)c1cccc([N+](=O)[O-])c1)c1ccc(Cl)cc1	-5.5	0.3	-2.9	20654*	-8.1
CCCN1CCCc2cc(CN)ccc21	-71.4	-20.4	2.7	5923	32.0
COC(=O)c1cc(OC)c(OC)cc1NC(=S)N1CCCC(CO)C1 (configuration not stated)	1.0	4.2	1.0	22143*	-19.0
Cc1nnc(NC(=O)Cc2ccc(OCc3c(C)noc3C)cc2)s1	-5.4	0.3	-2.3	17361*	-7.5
O=C(C1CCCC1)N1CCc2ccc(NS(=O)(=O)c3cccs3)cc21	.	.	.	.	3.0
CCOc1ccc(C(=O)/C=C/c2cn(CN3CCN(C)CC3)c3ccccc23)cc1	-12.6	-0.5	0.7	12343	-8.4
Cn1cc(-c2cccc(C(F)(F)F)c2)cc(C#N)c1=O	-4.3	8.4	0.6	3473	53.1*
COC(=O)c1ccc(CSc2nnc(SCc3ccc(C(=O)OC)o3)s2)o1	4.8	-1.3	1.3	9631	-16.4
COCCNC(=O)C(=O)Nc1cccc(F)c1	.	.	.	.	-15.0
CCCc1cc(=O)n(CC(=O)Nc2ccncc2)cn1	.	.	.	.	-11.0
CCOCC(=O)Nc1c(C)nc2cc(C)ccn2c1=O	.	.	.	.	-10.0
CCN1CCN(c2cc(N3CCc4ccccc4C3)c([N+](=O)[O-])cc2F)CC1	.	.	.	.	83.2*
CN(C1CC1)S(=O)(=O)c1ccc(C(=O)Nc2nnc(Cc3cccs3)o2)cc1	.	.	.	.	74.0*
COc1cc(NC(=O)c2ccco2)ccc1NC(=O)C(C)C	-6.8	-2.7	?	21437*	-16.2
COc1cc(C2C(C#N)=C(N)Oc3c2oc(CO)cc3=O)ccc1OC(C)C (configuration not stated)	-2.0	-1.2	?	20218*	-10.7
CCOC(=O)c1c(C)n(C)c2ccc(OCC(O)Cn3c(C)nc4ccccc43)cc12 (configuration not stated)	-2.3	-1.5	?	23462*	-2.1
Cc1cccc(NC(=O)CC(C(=O)O)N(C)C)c1C (configuration not stated)	.	.	.	.	5.0
O=C(CN1CCCC1)Nc1ccccc1Cl	-1.4	0.8	?	22970*	-9.5
CCOc1ccc(C(O)=C2C(=O)C(=O)N(CCOCCO)C2c2cccnc2)cc1 (configuration not stated)	.	.	.	.	-0.9
Cc1cccc(NC(=O)COc2ccccc2)c1	-14.5	-0.9	-10.9	26330*	-13.9
CCn1cccc(-c2nnc(SCC(=O)Nc3ccc(C(F)(F)F)cc3)n2C)c1=O	.	.	.	.	-1.0
CCCCCOc1cccc(C(=O)Nc2nnc(-c3cccc(S(C)(=O)=O)c3)o2)c1	.	.	.	.	7.0
Cc1ccc(-c2ccc(=O)n(CCCC(=O)Nc3ccc(C(N)=O)cc3)n2)cc1	.	.	.	.	-18.0
Cc1cc(C)n(-c2cc(N3CCN(S(=O)(=O)c4ccc(OC(F)(F)F)cc4)CC3)nc(C)n2)n1	.	.	.	.	-15.0
Cc1cccc(NC(=O)C2CCCN(C(=O)NC3CCCCC3)C2)c1C (configuration not stated)	-1.2	-0.8	0.4	22986*	-25.3
SMILES	BoNT F protease	Anthrax LF prot	BoNT-A LC inh2	Bead autofluor	PriA SSB inh
O=C(NCc1ccco1)c1sc(=S)n2c1[nH]c(=O)c1ccccc12	3.1	-0.5	?	22207*	-4.6
C=CCSc1ncc(C#N)c(N)n1	-3.2	-1.5	-2.2	20496*	-21.7
Cc1cc(NC(=O)C(=O)NCC(c2ccsc2)N(C)C)c2ccccc2n1 (configuration not stated)	.	.	.	.	8.0
CCS(=O)(=O)N1CCc2ccc(NC(=O)COc3ccc(F)cc3)cc2C1	.	.	.	.	-11.0
CCNC(=O)N1c2ccc(OC)cc2C(C)=CC1(C)C	-2.7	-2.1	1.3	15958	4.4
COc1ccccc1-c1nnc2sc(COc3ccccc3)nn12	10.6	-12.1	7.5	20024*	1.4
COc1ccc(NC(=O)CSc2nc3ccc(OC)cc3[nH]2)cc1	3.4	-1.9	-0.4	3514	-3.8
CCOc1ccccc1NC(=O)c1ccc2c(c1)C(=O)N(CC)C2=O	26.2	25.2	3.2	3013	100.5*
CCOc1cc(CNc2ccc(CNc3ncn[nH]3)cc2)ccc1OCc1ccccc1	-6.8	-1.4	0.6	2380	43.0*

Screens: PubChem BioAssay, several laboratories
